This note sets out measurements from PubChem BioAssay (Tox21).

Structures are written as SMILES. Results filed as inconclusive are left out. Values without a mark were called inactive. Calls follow the shape of the dose curve; as a rule, active = well fitted cell-killing curve with a large enough effect in the repeat runs; inconclusive = weak or mixed curves, or effect the other way; inactive = no such curve, though single readings can be large or run the other way.
% is scaled to controls: 0 for no effect and ±100 for the full control effect.

This experiment is described as follows: qHTS assay to identify small molecule antagonists of the peroxisome proliferator-activated receptor gamma (PPARg) signaling pathway - cell viability counter screen (AID 743194). Also: nearly all actives have a fitted effect of over 55% in size. Particulars: PPARg-bla HEK293H viability, CellTiter-Glo luminescence, 17 h, co-treated with 50 nM rosiglitazone; series mostly up to 62.6 µM; activity change, negative = cytotoxicity: at the top concentration. An excerpt: U.S. Tox21 Program National Center for Advancing Translational Sciences [NCATS] NIH Chemical Genomics Center [NCGC] U.S. Environmental Protection Agency [EPA] National Institutes of Environmental Health Sciences [NIEHS] National Toxicology Program [NTP] U.S. Food and Drug Administration [FDA] Tox21 Assay Overview: The peroxisome proliferator-activated receptors (PPARs) are lipid-activated transcription factors of the nuclear receptor superfamily with three distinct subtypes namely PPAR alpha, PPAR delta (also called PPAR beta) and PPAR gamma (PPARg). All these subtypes heterodimerize with Retinoid X receptor (RXR) and these heterodimers regulate transcription of various genes. PPAR-gamma receptor (glitazone receptor) is involved in the regulation of glucose and lipid metabolism. To identify the compounds that activate PPAR-gamma signaling, GeneBLAzer PPAR gamma UAS-bla HEK293H cell line (Invitrogen, Carlsbad, CA, USA) containing a beta-lactamase reporter gene under the control of an Upstream Activator Sequence (UAS) was used to screen the Tox21 compound library. The cytotoxicity of the Tox21 compound library against the PPARg-bla cell line was tested in parallel by measuring the cell viability using CellTiter-Glo assay in the same wells.
Tox21 Assay Protocol Summary: PPARg-bla cells were dispensed at 3000 cells/5uL/well in 1536-well black wall/clear bottom plates using a Multidrop Combi (Thermo Fisher Scientific, Waltham, MA) dispenser. After the assay plates were incubated at 37 C and 5% CO2 for 5 h, 23 nL of compounds dissolved in DMSO, positive controls or DMSO only was transferred to the assay plate by a Pintool station (Kalypsys, San Diego, CA), followed by addition of 1ul Rosiglitazone (50 nM, final concentration in the wells). The assay plates were incubated at 37 C for 17 h, and then 1 uL of LiveBLAzerTM B/G FRET substrate was added using a Bioraptr Flying Reagent Dispenser (FRD) workstation (Beckman Coulter, Indianapolis, IN, USA). The assay plates were incubated at room temperature for 1 h and fluorescence intensity was measured by an Envision plate reader (PerkinElmer, Shelton, CT). For cell viability readout that measures cytotoxicity, 4 ul/well of CellTiter-Glo reagent was added into the assay plates using a Flying Reagent Dispenser. After 30 min incubation at room temperature, the luminescence intensity in the plates was measured using a ViewLux plate reader (PerkinElmer).
In the case of `CCOC(=O)Nc1ccc2c(c1)N(C(=O)CCN1CCOCC1)c1ccccc1S2`, the “activity change, negative = cytotoxicity” value is -14.5%.

Consider `CNc1ncnc2nc[nH]c12`, for which the “activity change, negative = cytotoxicity” value is -1.35% [at 81.1 µM].

As for `C=C(C)[C@@H]1CCC2=CC(=O)C[C@@H](C)[C@]2(C)C1`, the “activity change, negative = cytotoxicity” value is -12.1%.

Regarding `CCC(C(=O)NC(N)=O)c1ccccc1` (stereo not given), the “activity change, negative = cytotoxicity” value is -1.35%.

Take `CCOC(=O)[C@H](CCc1ccccc1)N[C@@H](C)C(=O)N1CCC[C@H]1C(=O)O`: the “activity change, negative = cytotoxicity” value was 14.3%.

As to `CCCOc1ccccc1-c1nc2n[nH]nc2c(=O)[nH]1`, the “activity change, negative = cytotoxicity” value was -17%.

With `CC1=CC(C)C(C=O)C(C)C1` (stereo not given), the “activity change, negative = cytotoxicity” value was -20.1%.

Regarding `CC(C)N1C(=O)c2ccccc2C1=O`, the “activity change, negative = cytotoxicity” value was 0.579%.

`CCC(C)OC(=O)N1CCCCC1CCO` (stereo not given): the “activity change, negative = cytotoxicity” value was 3.2%.

Regarding `CCc1cc(S(=O)(=O)O)c2cc(C(C)C)cccc1-2`, the “activity change, negative = cytotoxicity” value is 4.63%.

Regarding `O=C1CC2(CCCC2)CC(=O)N1`, the “activity change, negative = cytotoxicity” value is 20.9%.

For the compound `CCCCCOC(=O)Nc1nc(=O)n([C@@H]2O[C@H](C)[C@@H](O)[C@H]2O)cc1F`, the “activity change, negative = cytotoxicity” value is 3.6%.

Regarding `CC(C)CCCC(C)NCCC(C)C` (stereo not given), the “activity change, negative = cytotoxicity” value is -20.8%.

For the compound `COC[C@H](c1ccc(C(F)(F)F)cc1)N1CCN(C2(C)CCN(C(=O)c3c(C)ncnc3C)CC2)C[C@H]1C`, the “activity change, negative = cytotoxicity” value was 2.89%.

As to `Cc1ccc(Nc2ccc(O)c3c2C(=O)c2ccccc2C3=O)cc1`, the “activity change, negative = cytotoxicity” value is 19.4%.

As to `CO`, the “activity change, negative = cytotoxicity” value was -1.46%.

On to `CCCCCCC(=O)OCC`, for which the “activity change, negative = cytotoxicity” value is 26.5%.

Regarding `CC(C)=CC(=O)O`, the “activity change, negative = cytotoxicity” value was 5.9%.

Regarding `CCCCCCCCN(C)CCCCCCCC`, the “activity change, negative = cytotoxicity” value is -3.01% [at 81.1 µM].

Consider `OC/C=C/c1ccccc1`, for which the “activity change, negative = cytotoxicity” value is -4.5% [at 81.1 µM].

Turning to `NC(N)=NS(=O)(=O)c1ccc(N)cc1`, the “activity change, negative = cytotoxicity” value is 15.6%.

For `FC(F)(F)C(F)(F)C(F)(F)C(F)(F)C(F)(F)C(F)(F)C(F)(F)C(F)(F)C(F)(F)C(F)(F)F`, the activity change, negative = cytotoxicity is 1.8% [at 5.95 µM].

Take `Cc1cc(C)cc(OCC2CNC(=O)O2)c1` (stereo not given): the “activity change, negative = cytotoxicity” value is -5.48%.

For the compound `O=C(O)c1ccccc1-c1ccc(C(F)(F)F)cc1`, the “activity change, negative = cytotoxicity” value is -14.7%.

Take `O=C1OC(=O)c2cc([N+](=O)[O-])ccc21`: the “activity change, negative = cytotoxicity” value was -9.3%.

Consider `CC1=CCC2C(C1)C2(C)C` (stereo not given), for which the “activity change, negative = cytotoxicity” value was -6.62%.

As to `C=CC(=O)OCCCCCC`, the “activity change, negative = cytotoxicity” value is 9.94%.

For `NS(=O)(=O)c1cc2c(cc1Cl)NC(CSCc1ccccc1)=NS2(=O)=O`, the “activity change, negative = cytotoxicity” value was -8.77%.

For `CC(C)=CCC/C(C)=C/C(=O)O`, the “activity change, negative = cytotoxicity” value is -0.188%.

Regarding `CCO[Si](CCCN=C=O)(OCC)OCC`, the “activity change, negative = cytotoxicity” value is 0.589%.

As to `CC1=CC(=O)CCC1`, the “activity change, negative = cytotoxicity” value was -0.182%.

`CC(=O)O[C@H](CC(=O)[O-])C[N+](C)(C)C`: the “activity change, negative = cytotoxicity” value is -2.97%.

`C=C(C)C(=O)OCCC(C)OC(=O)C(=C)C` (stereo not given): the “activity change, negative = cytotoxicity” value is -16.4%.

Take `CC(C)(O)Cc1ccccc1`: the “activity change, negative = cytotoxicity” value is -16.7%.

In the case of `c1ccc(SCCSc2ccccc2)cc1`, the “activity change, negative = cytotoxicity” value was 13.9%.

Take `Cc1cc(C)c(NC(=O)CN(CC(=O)O)CC(=O)O)c(C)c1Br`: the “activity change, negative = cytotoxicity” value was 3.45%.

Regarding `CO[Si](CCCNCCC[Si](OC)(OC)OC)(OC)OC`, the “activity change, negative = cytotoxicity” value was 1.92%.

As for `CC(C)[N+](C)(C)CC(O)COc1cccc2ccccc12` (stereo not given), the “activity change, negative = cytotoxicity” value is -10%.

Turning to `CCC(=O)/C=C/c1ccc(OC)cc1`, the “activity change, negative = cytotoxicity” value is 4.61%.

For the compound `CCCCNc1ccccc1`, the “activity change, negative = cytotoxicity” value was 8.6%.
